The subject of this assay is Leishmania donovani. Put plainly: Leishmania intramacrophage assay. Type of assay: functional, organism-based. Further details: scale not given: in the data most compounds retested in dose-response had high values.

Each structure is given as a SMILES string. The whole screen tested about 69,000 compounds, of which about 1,000 (1.4%) showed an effect of 50% or more. Many of the other results were omitted from the sample, so strong results are more common in it than they were.

`CC1CCCN(CCCNC(=O)Cc2csc(-c3ccoc3)n2)C1` (stereo unspecified): the “Percent Effect” value (30.3 µM, […]) is reported as 9.746%.

For `O=C(CCNc1ncccn1)NCc1ccc(Br)s1`, the “Percent Effect” value (30.3 µM, […]) is given as 14.9%.

Take `Cc1nn(C)c2c(N(C)Cc3cccs3)nc(C3CC3)nc12`: the “Percent Effect” value (30.3 µM, […]) is recorded as 56.51%.

For `Cc1nn(C)c2c(N(C)Cc3ccco3)nc(C3CC3)nc12`, for the setting “30.3 µM, […]”, the “Percent Effect” value is listed as 10.49%.

Consider `Cc1nn(C)c(C)c1CN(C)c1nc(C2CC2)nc2c(C)nn(C)c12`, for which the “Percent Effect” value (30.3 µM, […]) is -21.06%.

For the compound `CN1CCOC(CNCCOc2cccc(C#N)c2)C1` (stereo unspecified), where the note is “30.3 µM, […]”, the “Percent Effect” value is recorded as 25.34%.

For the compound `Cn1cccc1C(=O)NCc1cn2c(n1)CN(CC1CCOC1)CC2` (stereo unspecified), under “30.3 µM, […]”, the “Percent Effect” value was determined as 22.42%.

As to `CC(C)CCN1CCN(C(=O)c2ccc(=O)[nH]n2)CC1`, where the note is “30.3 µM, […]”, the “Percent Effect” value is given as 20.4%.

Regarding `Cc1cc(NC(=O)CN2CCCC2c2noc(C(C)C)n2)on1` (stereo unspecified), for the setting “30 µM”, the “Percent Effect” value came out at 7.102%.

For `O=C(Cn1ccc2c(Cl)cccc21)N1CCCC1`, for the setting “30.3 µM, […]”, the “Percent Effect” value was found to be 16.62%.

`CN1CCN(C(=O)Cn2ccc3c(Cl)cccc32)CC1`: the “Percent Effect” value (30.3 µM, […]) was 54.77%.

For `CC(=O)N1CCN(C(=O)Cn2ccc3c(Cl)cccc32)CC1`, the “Percent Effect” value (30.3 µM, […]) was determined as 1.884%.

With `Cc1cc(C)c(CNC(=O)N2CCN(c3ncccn3)CC2)c(=O)[nH]1`, under “30 µM, 30.03 µM”, the “Percent Effect” value is -5.034%.

Turning to `COc1cccc(CNC(CN2CCN(C)CC2)c2ccccc2)c1` (stereo unspecified), the “Percent Effect” value (30 µM, 30.03 µM) stood at 76.19%.

As for `Cc1cc(C)cc(CNC(c2ccccc2)c2nccn2C)c1` (stereo unspecified), the “Percent Effect” value (30 µM) amounted to 35.61%.

On to `O=C(C(CNCc1cccc(O)c1)c1ccccc1)N1CCOCC1` (stereo unspecified), for which the “Percent Effect” value (30.3 µM, […]) amounted to 17.14%.

On to `COc1cccc(C(=O)N2CCN(CC(O)c3ccccc3)CC2)c1` (stereo unspecified), for which the “Percent Effect” value (30.3 µM, […]) is given as -2.836%.

On to `COc1ccc(C(CN2CCN(C)CC2)Nc2ncccn2)cc1` (stereo unspecified), for which the “Percent Effect” value (30.3 µM, […]) is reported as -7.981%.

Consider `COCCN1CCC(NCc2cccc(C)c2)C1` (stereo unspecified), for which the “Percent Effect” value (30 µM) is on record as 11.56%.

For the compound `Cc1cccc(CNC(CN2CCN(C)CC2)c2ccccc2)c1` (stereo unspecified), for the setting “30 µM, 30.03 µM”, the “Percent Effect” value is 98.99%.

For the compound `CNS(=O)(=O)c1cccc(C(C)NCc2cccc(O)c2)c1` (stereo unspecified), for the setting “30.3 µM, […]”, the “Percent Effect” value is 23.7%.

For `O=C(c1nnn(-c2ccc(F)cc2)n1)N1CCC(O)CC1`, the “Percent Effect” value (30.3 µM, […]) is reported as 1.215%.

For `O=C(c1cn(CCN2CCCCC2)nn1)N1CCSCC1`, where the note is “30.3 µM, […]”, the “Percent Effect” value came to 25.8%.

Consider `CC(O)CN1CC(C)(C)CN(C(=O)CCc2ccccc2)CC1=O` (stereo unspecified), for which the “Percent Effect” value (30.3 µM, […]) is given as -1.72%.

Regarding `O=C(CN1CCOC(Cn2cccn2)C1)NCCc1ccc(F)cc1` (stereo unspecified), where the note is “30 µM, 30.03 µM”, the “Percent Effect” value is reported as 1.853%.

For `COCCn1c2c(ccc1=O)CCN(C(=O)Cc1ccsc1)CC2`, the “Percent Effect” value (30.3 µM, […]) stood at 55.32%.

Regarding `COCCn1c2c(ccc1=O)CCN(C(=O)Cc1cccs1)CC2`, the “Percent Effect” value (30.3 µM, […]) is reported as 20.34%.

For the compound `O=C(Cc1ccsc1)N1CCc2ccc(=O)n(CC3CC3)c2CC1`, the “Percent Effect” value (30.3 µM, […]) was determined as 10.53%.

For `O=C(O)c1cccc(S(=O)(=O)N2CCOc3ccccc32)c1`, the “Percent Effect” value (30 µM) amounted to 14.21%.

Regarding `COc1cc2c(cc1C1CC(=O)NCc3nc(N(C)C)sc31)CCC2` (stereo unspecified), the “Percent Effect” value (30.3 µM, […]) is 11.87%.

On to `COc1ccc(C2CC(=O)NCc3nc(N(C)C)sc32)c(O)c1` (stereo unspecified), for which the “Percent Effect” value (30.3 µM, […]) came out at 16.16%.

For the compound `COc1ccc(C(C)C)cc1C1CC(=O)NCc2nc(N(C)C)sc21` (stereo unspecified), the “Percent Effect” value (30.3 µM, […]) was determined as 60.09%.

For `C[C@@H]1CN(C2CCCCC2)CC[C@@]1(O)C1CCOCC1`, for the setting “30.3 µM, […]”, the “Percent Effect” value is -0.4391%.

On to `C[C@@H]1CN(C2CCN(c3ccccc3)CC2)CC[C@@]1(O)C1CCOCC1`, for which, for the setting “30.3 µM, […]”, the “Percent Effect” value is 22.22%.

As to `C[C@@H]1CN(C2Cc3ccccc3C2)CC[C@@]1(O)C1CCOCC1`, under “30.3 µM, […]”, the “Percent Effect” value is reported as 63.81%.

In the case of `CN(C)C(=O)NC1COC2(CCN(Cc3nccn3C)CC2)C1` (stereo unspecified), the “Percent Effect” value (30 µM, 30.03 µM) stood at 3.872%.

Take `c1cnnc(N2CCCC2CNCc2nc(-c3ccoc3)no2)c1` (stereo unspecified): where the note is “30 µM”, the “Percent Effect” value came to 14.13%.

`COC(=O)c1cccn1C1CCN(Cc2cccnc2)CC1`: the “Percent Effect” value (30 µM) turned out to be 38.52%.

In the case of `O=C(O)C(F)(F)F.c1csc(CN2CCCn3cnc(COCC4CC4)c3C2)n1`, the “Percent Effect” value (30.3 µM, […]) is reported as 26.9%.

Turning to `O=C(O)C(F)(F)F.c1csc(CN2CCCn3nnc(COCC4CC4)c3C2)n1`, where the note is “30.3 µM, […]”, the “Percent Effect” value amounted to 52.28%.

Consider `O=C(O)C(F)(F)F.c1ccc(CN2CCCn3nnc(Cn4cccc4)c3C2)nc1`, for which the “Percent Effect” value (30.3 µM, […]) is reported as -22.64%.

For the compound `Cc1ccc(CN2CCc3c(COCC4CC4)nn(C)c3C2)s1.O=C(O)C(F)(F)F`, the “Percent Effect” value (30.3 µM, […]) is 25.61%.

`O=C(O)C(F)(F)F.c1cnc(NCc2nnn3c2CN(Cc2ccco2)CCC3)nc1`: the “Percent Effect” value (30.3 µM, […]) was -8.13%.

For `Cc1ccc(CN2Cc3nnn(C)c3C(COCCN(C)C)C2)s1.O=C(O)C(F)(F)F.O=C(O)C(F)(F)F` (stereo unspecified), the “Percent Effect” value (30 µM, 30.03 µM) is 25.22%.

Take `Cc1ccc(CN2CCCn3nnc(COCCN(C)C)c3C2)s1.O=C(O)C(F)(F)F.O=C(O)C(F)(F)F`: the “Percent Effect” value (30.3 µM, […]) is on record as 66.44%.

In the case of `COCc1nn(C(C)C)c2c1CCN(Cc1ccc(C)s1)C2.O=C(O)C(F)(F)F`, the “Percent Effect” value (30 µM, 30.03 µM) worked out at 26.5%.

On to `O=C(O)C(F)(F)F.c1ccc(CN2CCCn3nnc(CNc4ncccn4)c3C2)nc1`, for which the “Percent Effect” value (30.3 µM, […]) is on record as 67.35%.

In the case of `Cc1ccc(CN2CCc3c(COC(C)C)nn(C)c3C2)s1.O=C(O)C(F)(F)F`, the “Percent Effect” value (30.3 µM, […]) was found to be 54.88%.

Take `Cc1ccc(CN2CCCn3nnc(COCC4CC4)c3C2)s1.O=C(O)C(F)(F)F`: the “Percent Effect” value (30 µM, 30.03 µM) is 16.69%.

Consider `Fc1ccc(CN2CCCn3nnc(COCC4CC4)c3C2)cc1.O=C(O)C(F)(F)F`, for which the “Percent Effect” value (30.3 µM, […]) is given as -0.08958%.

Regarding `Cc1ccccc1CN1C[C@@H]2CC[C@H](C1)N(CC1CCC1)C2=O`, the “Percent Effect” value (30.3 µM, […]) was found to be 6.524%.

Source of the values: ChEMBL document CHEMBL3988442, “University of Dundee, Small-Polar-MMV Screening Library” (2021).
